# Test results taken from the supplement of paper PMC8728848.
# Shown is part of a subset that was picked to be rich in the strongest signals.
# B1: CRT-1 (Homo sapiens), P27797 (protein)
# chain: MLLSVPLLLGLLGLAVAEPAVYFKEQFLDGDGWTSRWIESKHKSDFGKFVLSSGKFYGDEEKDKGLQTSQDARFYALSASFEPFSNKGQTLVVQFTVKHEQNIDCGGGYVKLFPNSLDQTDMHGDSEYNIMFGPDICGPGTKKVHVIFNYKGKNVLINKDIRCKDDEFTHLYTLIVRPDNTYEVKIDNSQVESGSLEDDWDFLPPKKIKDPDASKPEDWDERAKIDDPTDSKPEDWDKPEHIPDPDAKKPEDWDEEMDGEWEPPVIQNPEYKGEWKPRQIDNPDYKGTWIHPEIDNPEYSPDPSIYAYDNFGVLGLDLWQVKSGTIFDNFLITNDEAYAEEFGNETWGVTKAAEKQMKDKQDEEQRLKEEEEDKKRKEEEEAEDKEDDEDKDEDEEDEEDKEEDEEEDVPGQAKDEL
# Columns and labels:
# Assay in all cases: glycan array binding signal (z-score within array); higher = stronger binding
# Details in all cases: glycan notation: IUPAC condensed, linker removed
# Gal3S(b1-3)GalNAc = target: Gal3S(b1-3)GalNAc
# In short: (§1)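 Glycan array binding is given as a within-array Z-score, which can be read as non-binding when negative. The arrays, 3228 of them, came from the Consortium for Functional Glycomics database and were retained only where the protein sequence was available. Z-scores were averaged across arrays of the same protein sequence at different concentrations or buffers and across linkers.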
# Gal3S(b1-4)GlcNAc6S = target: Gal3S(b1-4)GlcNAc6S
# In short: as §1
# Gal6S(b1-4)Glc = target: Gal6S(b1-4)Glc
# In short: as §1
# Gal6S(b1-4)GlcNAc = target: Gal6S(b1-4)GlcNAc
# In short: as §1
# [1] = target: GalNAc(b1-3)Gal(a1-4)Gal(b1-4)GlcNAc(b1-3)Gal(b1-4)Glc
# In short: as §1
# GalNAc(b1-3)GlcNAc = target: GalNAc(b1-3)GlcNAc
# In short: as §1
# GalNAc(b1-6)GalNAc = target: GalNAc(b1-6)GalNAc
# In short: as §1
# [2] = target: Glc(a1-6)Glc(a1-6)Glc(a1-6)Glc
# In short: as §1
# [3] = target: GlcNAc(a1-4)Gal(b1-4)GlcNAc(b1-3)Gal(b1-4)[Fuc(a1-3)]GlcNAc(b1-3)Gal(b1-4)[Fuc(a1-3)]GlcNAc
# In short: as §1
# [4] = target: GlcNAc(a1-6)Gal(b1-4)GlcNAc
# In short: as §1
# [5] = target: GlcNAc(b1-3)Gal(b1-4)GlcNAc(b1-2)[GlcNAc(b1-3)Gal(b1-4)GlcNAc(b1-6)]Man(a1-6)[GlcNAc(b1-3)Gal(b1-4)GlcNAc(b1-2)Man(a1-3)]Man(b1-4)GlcNAc(b1-4)GlcNAc
# In short: as §1
# [6] = target: GlcNAc(b1-3)Gal(b1-4)GlcNAc(b1-3)Gal(b1-4)GlcNAc(b1-2)Man(a1-3)[GlcNAc(b1-3)Gal(b1-4)GlcNAc(b1-3)Gal(b1-4)GlcNAc(b1-2)Man(a1-6)]Man(b1-4)GlcNAc(b1-4)[Fuc(a1-6)]GlcNAc
# In short: as §1
# [7] = target: GlcNAc(b1-3)Gal(b1-4)GlcNAc(b1-3)Gal(b1-4)GlcNAc(b1-3)Gal(b1-4)GlcNAc(b1-3)Gal(b1-4)GlcNAc(b1-2)Man(a1-3)[GlcNAc(b1-3)Gal(b1-4)GlcNAc(b1-3)Gal(b1-4)GlcNAc(b1-3)Gal(b1-4)GlcNAc(b1-3)Gal(b1-4)GlcNAc(b1-2)Man(a1-6)]Man(b1-4)GlcNAc(b1-4)GlcNAc
# In short: as §1
# GlcNAc(b1-3)Man = target: GlcNAc(b1-3)Man
# In short: as §1
# [8] = target: Neu5Ac(a2-3)Gal(b1-3)GlcNAc(b1-2)[Neu5Ac(a2-3)Gal(b1-3)GlcNAc(b1-4)]Man(a1-6)[Neu5Ac(a2-3)Gal(b1-3)GlcNAc(b1-2)Man(a1-3)]Man(b1-4)GlcNAc(b1-4)GlcNAc
# In short: as §1
# [9] = target: Neu5Ac(a2-3)Gal(b1-4)GlcNAc(b1-6)[Neu5Ac(a2-3)Gal(b1-3)]GalNAc
# In short: as §1
# [10] = target: Neu5Ac(a2-3)Gal(b1-4)[Fuc(a1-3)]GlcNAc(b1-3)Gal(b1-4)GlcNAc
# In short: as §1
# [11] = target: Neu5Ac(a2-3)[GalNAc(b1-4)]Gal(b1-4)GlcNAc(b1-3)GalNAc
# In short: as §1
# [12] = target: Neu5Ac(a2-6)Gal(b1-4)GlcNAc(b1-2)Man(a1-3)[GlcNAc(b1-2)Man(b1-4)GlcNAc(b1-2)Man(a1-6)]Man(b1-4)GlcNAc(b1-4)GlcNAc
# In short: as §1
# [13] = target: Neu5Ac(a2-6)Gal(b1-4)GlcNAc(b1-2)Man(a1-3)[Man(a1-6)]Man(b1-4)GlcNAc(b1-4)GlcNAc
# In short: as §1
# [14] = target: Neu5Ac(a2-6)Gal(b1-4)GlcNAc(b1-2)Man(a1-3)[Neu5Ac(a2-6)Gal(b1-4)GlcNAc(b1-2)Man(a1-6)]Man(b1-4)GlcNAc(b1-4)GlcNAc
# In short: as §1
# [15] = target: Neu5Ac(a2-6)Gal(b1-4)GlcNAc(b1-3)Gal(b1-4)GlcNAc(b1-3)Gal(b1-4)GlcNAc(b1-2)Man(a1-3)[Neu5Ac(a2-6)Gal(b1-4)GlcNAc(b1-3)Gal(b1-4)GlcNAc(b1-3)Gal(b1-4)GlcNAc(b1-2)Man(a1-6)]GalNAc
# In short: as §1
# [16] = target: Neu5Ac(a2-6)Gal(b1-4)GlcNAc(b1-3)Gal(b1-4)GlcNAc(b1-3)GalNAc
# In short: as §1
# Neu5Ac(a2-6)GalNAc = target: Neu5Ac(a2-6)GalNAc
# In short: as §1
# [17] = target: Neu5Ac(a2-8)Neu5Gc(a2-3)Gal(b1-4)GlcNAc
# In short: as §1
# [18] = target: Neu5Gc(a2-3)Gal(b1-3)GlcNAc
# In short: as §1
# [19] = target: Neu5Gc(a2-8)Neu5Gc(a2-3)Gal(b1-4)GlcNAc
# In short: as §1
binder,measurement,setting,value
B1,glycan array binding signal (z-score),Gal3S(b1-3)GalNAc,-0.188
same,glycan array binding signal (z-score),Gal3S(b1-4)GlcNAc6S,-0.498
same,glycan array binding signal (z-score),Gal6S(b1-4)Glc,-0.297
same,glycan array binding signal (z-score),Gal6S(b1-4)GlcNAc,-0.673
same,glycan array binding signal (z-score),[1],0.488
same,glycan array binding signal (z-score),GalNAc(b1-3)GlcNAc,0.853
same,glycan array binding signal (z-score),GalNAc(b1-6)GalNAc,0.544
same,glycan array binding signal (z-score),[2],0.137
same,glycan array binding signal (z-score),[3],1.95
same,glycan array binding signal (z-score),[4],-0.513
same,glycan array binding signal (z-score),[5],2.14
same,glycan array binding signal (z-score),[6],1.91
same,glycan array binding signal (z-score),[7],0.27
same,glycan array binding signal (z-score),GlcNAc(b1-3)Man,0.915
same,glycan array binding signal (z-score),[8],-0.396
same,glycan array binding signal (z-score),[9],-0.461
same,glycan array binding signal (z-score),[10],0.745
same,glycan array binding signal (z-score),[11],-0.233
same,glycan array binding signal (z-score),[12],12.5
same,glycan array binding signal (z-score),[13],0.357
same,glycan array binding signal (z-score),[14],2.53
same,glycan array binding signal (z-score),[15],1.9
same,glycan array binding signal (z-score),[16],-1.62
same,glycan array binding signal (z-score),Neu5Ac(a2-6)GalNAc,0.869
same,glycan array binding signal (z-score),[17],-0.349
same,glycan array binding signal (z-score),[18],-0.645
same,glycan array binding signal (z-score),[19],-0.33
